The results in this text go back to PubChem BioAssay (Tox21).

Experiment [1] is described as follows: qHTS assay for small molecule agonists of the p53 signaling pathway (AID 651631; calls by dose curve; note: nearly all actives have a fitted effect of over 15% in size). In outline:
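Fluorescence intensity from cleaved LiveBLAzer B/G substrate (2 h, room temperature) served as the signal. Beforehand, HCT-116 reporter cells bearing p53 response elements were treated 16 h at 37 °C with DMSO-dissolved compounds.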
A general note: In qHTS, concentration-response curves come from the screen itself.

The nature of experiment [2]: qHTS assay for small molecules that induce genotoxicity in human embryonic kidney cells expressing luciferase-tagged ATAD5 (AID 651632). Note: nearly all actives have a fitted effect of over 15% in size. An outline of the steps:
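Quantitative HTS in HEK293T expressing luciferase-tagged ATAD5, whose levels rise upon DNA damage. Exposure ran 16 hr at 37C and 5% CO2, with luminescence read 30 min after Amplite addition at room temperature.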

The nature of experiment [3]: qHTS assay for small molecule agonists of the p53 signaling pathway - cell viability (AID 651633; calls by dose curve; note: nearly all actives have a fitted effect of over 30% in size; note: potency is the fitted concentration of half-maximal effect;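 for activity change, negative = cytotoxicity: p53RE-bla HCT reporter cells with a stable beta-lactamase p53 reporter; series mostly up to about 83 µM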). In outline:
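p53RE-bla cells were treated with compound for 16 hours at 37 C. Cytotoxicity was then measured as CellTiter-Glo luminescence after 30 min at room temperature.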

Experiment [4] is described as follows: qHTS assay for small molecules that induce genotoxicity in human embryonic kidney cells expressing luciferase-tagged ATAD5 - cell viability (AID 651634; calls by dose curve; note: nearly all actives have a fitted effect of over 25% in size). An outline of the steps: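 After 15.5 hr incubation with compound at 37C, 5% CO2, HEK293T ATAD5-luciferase cells received CellTiter-Fluor reagent; fluorescence intensity was quantified following 30 min at 37C.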

Experiment [5] can be described thus: qHTS assay for small molecule disruptors of the mitochondrial membrane potential - cell viability (AID 720634; calls by dose curve;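 note: human HepG2 liver cancer cells; series mostly up to about 83 µM; nearly all actives have a fitted effect of over 20% in size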). An outline of the steps: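 ATP-based luminescent viability readout (CellTiter-Glo, 30 min, room temperature) in HepG2 cells multiplexed with the m-MPI membrane potential dye; compound exposure lasted 1 hr at 37 C.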
A short description of experiment [6]: qHTS assay to test for compound auto fluorescence at 590 nm (red) in HepG2 cells (AID 720674). An outline of the steps:
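Fluorescence at 590 nm emission following 540 nm excitation was recorded from HepG2 wells one hour after compound transfer, with DMSO-only wells as vehicle and Rose Bengal sodium equivalency as the scale.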

Experiment [7] is described as follows: qHTS assay to test for compound auto fluorescence at 460 nm (blue) in HEK293 cells (AID 720678). In outline: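 HEK293, 2,000 cells/well, 10% dialyzed FBS; attach 4-5 hr 37C; pin compound or DMSO; o/n 37C/5% CO2; fluorescence 405/460 nm; triamterene-equivalent units.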
Experiment [8] is described as follows: qHTS assay to test for compound auto fluorescence at 590 nm (red) in HEK293 cells (AID 720679). An outline of the steps: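 Intensity at 540nm excitation and 590nm emission is reported as Rose Bengal sodium-equivalent autofluorescence. Measurements followed overnight exposure (37C, 5% CO2) of HEK293 cells, 2,000 per well, to 23 nL compound.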
Experiment [9] in a line: qHTS assay to test for compound auto fluorescence at 535 nm (green) in HEK293 cells (AID 720680).
A short description of experiment [10]: qHTS assay to test for compound auto fluorescence at 460 nm (blue) in HEK293 cell free culture (AID 720681). In outline: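 Compounds were added to cell-free DMEM with 10% FBS and fluorescence read directly. The blue channel used 405 nm excitation and 460 nm emission, with triamterene as the reference fluorophore.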
A short description of experiment [11]: qHTS assay to test for compound auto fluorescence at 535 nm (green) in HEK293 cell free culture (AID 720682). An outline of the steps:
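Intrinsic compound fluorescence is measured in culture medium containing 10% FBS, with excitation at 485 nm and detection at 535 nm, referenced to fluorescein.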

The nature of experiment [12]: qHTS assay to test for compound auto fluorescence at 590 nm (red) in HEK293 cell free culture (AID 720683). In outline:
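Cell-free wells of DMEM with 10% FBS received compound, and intrinsic fluorescence was read at excitation/emission 540/590 nm. Values expressed as equivalence to Rose Bengal sodium.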

The nature of experiment [13]: qHTS assay to test for compound auto fluorescence at 590 nm (red) in HepG2 cell free culture (AID 720684). In outline:
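Rose Bengal sodium served as the reference for red signal. Test compounds were dispensed into serum-containing MEM (10% FBS) without cells, and plates were read at 540/590 nm.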

The nature of experiment [14]: qHTS assay to test for compound auto fluorescence at 460 nm (blue) in HepG2 cell free culture (AID 720685). An outline of the steps: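 Cell-free plates of MEM plus 10% FBS received 23 nL compound or DMSO vehicle; blue-channel (405/460 nm) intensity scored against triamterene as reference fluorophore.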
Experiment [15] in a line: qHTS assay to test for compound auto fluorescence at 535 nm (green) in HepG2 cell free culture (AID 720686).
Experiment [16] can be described thus: qHTS assay to test for compound auto fluorescence at 460 nm (blue) in HepG2 cells (AID 720687). In outline: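 HepG2 cells in MEM with 10% FBS, attached overnight at 37 C, were exposed to compound or DMSO for 1 hr at 37 C, 5% CO2. Blue fluorescence was read at 405/460 nm, with triamterene as reference fluorophore.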
Experiment [17] has as its target Glucocorticoid receptor (Homo sapiens) (UniProt P04150). In words: qHTS assay to identify small molecule agonists of the glucocorticoid receptor (GR) signaling pathway (AID 720691; active = well fitted activation curve with a large enough effect in the signal ratio in the repeat runs, not every such curve was filed as active; the % refers to the signal ratio). In outline: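 Cells: GR-bla HeLa, endogenous GR with stably integrated GRE-beta-lactamase reporter. Treatment 18 h, 37 C, compounds delivered in DMSO. Detection via LiveBLAzer B/G FRET substrate, 2 h RT, fluorescence intensity.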

For experiment [18] the target is unchanged. The experiment is described as follows: qHTS assay to identify small molecule antagonists of the glucocorticoid receptor (GR) signaling pathway (AID 720692; active = well fitted inhibition curve with a large enough effect in the signal ratio in the repeat runs, not every such curve was filed as active; the % refers to the signal ratio). An outline of the steps:
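Quantitative HTS in antagonist format: HeLa cells expressing endogenous GR and a stably integrated GRE-bla reporter, stimulated with 5 nM dexamethasone (final) alongside test compounds for 18 h.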

A short description of experiment [19]: qHTS assay to test for compound auto fluorescence at 535 nm (green) in HepG2 cells (AID 720675).

Values joined by “and” are separate entries in the source; they are usually repeats but may differ in a detail not shown here. Identical values can stand only once. Inconclusive results are not listed. More than one record can exist for a structure, and the calls need not agree. Active and inactive are the calls of the source. Unless noted, calls come from the whole dose curve; as a rule, active = well fitted curve in the direction sought with a large enough effect in the repeat runs; inconclusive = weak or mixed curves; inactive = no such curve, though single readings can be large; an effect the other way counts as inactive or inconclusive.
% is set by controls: 0 for no effect and ±100 for the full control effect.

Sequence of Glucocorticoid receptor (Homo sapiens) (P04150 whole entry, looked up): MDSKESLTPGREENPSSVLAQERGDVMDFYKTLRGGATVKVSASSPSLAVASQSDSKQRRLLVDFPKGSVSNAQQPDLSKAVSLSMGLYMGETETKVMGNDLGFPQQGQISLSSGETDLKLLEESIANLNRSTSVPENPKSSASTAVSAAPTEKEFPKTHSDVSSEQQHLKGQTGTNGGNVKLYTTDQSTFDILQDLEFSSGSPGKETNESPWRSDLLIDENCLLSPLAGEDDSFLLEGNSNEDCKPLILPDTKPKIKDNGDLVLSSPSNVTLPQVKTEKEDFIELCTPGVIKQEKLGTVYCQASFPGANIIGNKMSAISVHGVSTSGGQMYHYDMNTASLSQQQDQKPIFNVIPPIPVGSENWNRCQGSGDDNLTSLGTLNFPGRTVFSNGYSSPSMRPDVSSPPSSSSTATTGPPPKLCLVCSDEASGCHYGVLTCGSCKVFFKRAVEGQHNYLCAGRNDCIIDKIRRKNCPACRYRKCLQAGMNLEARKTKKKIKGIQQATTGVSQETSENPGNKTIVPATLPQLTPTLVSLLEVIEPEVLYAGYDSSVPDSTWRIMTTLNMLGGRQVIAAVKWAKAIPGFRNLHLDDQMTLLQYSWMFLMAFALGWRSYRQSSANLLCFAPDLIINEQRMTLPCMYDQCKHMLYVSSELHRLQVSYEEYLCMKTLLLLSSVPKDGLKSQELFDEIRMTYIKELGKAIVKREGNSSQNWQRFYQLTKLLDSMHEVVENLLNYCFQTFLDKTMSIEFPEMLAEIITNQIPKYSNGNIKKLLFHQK

Take `C=CCCC#N`: the Potency entry in [1], in experiment [3], in [4], in [5], in experiment [17] and in experiment [18] was “inactive” throughout. Further, the compound was called inactive in experiment [2], in experiment [6], in experiment [7], in [8], in experiment [9] and in [10]. For the same compound, the call in experiment [11], in [12], in [13], in experiment [14], in experiment [15] and in [16] was inactive.

As to `CC(C)(C)C(=O)Cl`, the Potency result in experiment [1], in experiment [3], in experiment [4], in experiment [5], in [17] and in experiment [18] was “inactive” each time. Also, the call in experiment [2], in experiment [6], in [7], in experiment [8], in experiment [9] and in [10] was inactive. In addition, the result in experiment [11], in experiment [12], in experiment [13], in experiment [14], in experiment [15] and in experiment [16] was inactive.

With `CCOc1cc(OP(=S)(OC)OC)nc(CC)n1`, the Potency result in [1], in [3], in experiment [4], in [17] and in [18] was “inactive” in each case. The outcome in experiment [2], in experiment [6], in experiment [19], in experiment [7], in experiment [8] and in experiment [9] was inactive. Also, the compound was classed as inactive in experiment [10], in [11], in experiment [12], in experiment [13], in experiment [14] and in experiment [15]. For the same compound, the outcome in experiment [16] was inactive.

In the case of `Brc1c(Br)c(Br)c(Br)c(Br)c1Br`, the activation in experiment [1] is -6.36% [at 8.3 µM] (inactive); in experiment [2], 2.71% [at 8.08 µM] (inactive); in experiment [17], 0.883% [at 6.9 µM] (inactive). Moreover, the activity change, negative = cytotoxicity was 9.67% [at 8.08 µM] (inactive) in experiment [3] and 4.11% [at 8.08 µM] (inactive) in experiment [5]. For the same compound, in [4], the activity, negative = cytotoxicity is 13.6% [at 8.08 µM] (inactive). Moreover, the fluorescence, relative to Rose Bengal in experiment [6] was 0.167% [at 3.72 µM] (inactive). For the same compound, the values for the fluorescence, % of fluorescein control in [19] and in experiment [15] were 0.0147% [at 3.72 µM] (inactive) and 0.0083% [at 3.72 µM] (inactive), respectively. Also, the fluorescence, % of triamterene in [7] is 0.185% [at 3.72 µM] (inactive). The fluorescence, % of fluorescent control in [8] is -0.438% [at 3.72 µM] (inactive); in [10], 0.241% [at 3.72 µM] (inactive); in experiment [12], -0.398% [at 3.72 µM] (inactive); in experiment [16], 0.182% [at 3.72 µM] (inactive). Besides, the activity change in experiment [11] is 0.039% [at 3.72 µM] (inactive). Further, the fluorescence, % of Rose Bengal in [13] is 0.0791% [at 3.72 µM] (inactive). Also, the activity change, negative = inhibition in experiment [18] is 4.46% [at 7.04 µM] (inactive).

For `CC(C)[N+](C)(CCC(C(N)=O)(c1ccccc1)c1ccccc1)C(C)C`, the Potency entry in experiment [1], in experiment [3], in experiment [4], in experiment [5], in [17] and in experiment [18] was “inactive” each time. Also, the compound was classed as inactive in experiment [2]. The fluorescence, relative to Rose Bengal in experiment [6] is -0.328% [at 18.6 µM] (inactive). The fluorescence, % of triamterene in experiment [7] was 0.0132% [at 18.6 µM] (inactive). Also, the fluorescence, % of fluorescent control was -0.12% [at 18.6 µM] (inactive) in experiment [8]; 0.0496% [at 18.6 µM] (inactive) in experiment [10]; 0.0889% [at 18.6 µM] (inactive) in [12]; -0.0402% [at 18.6 µM] (inactive) in experiment [14]; -0.0322% [at 18.6 µM] (inactive) in [16]. Moreover, the fluorescence, % of fluorescein in experiment [9] was 0.0067% [at 18.6 µM] (inactive). For the same compound, the activity change in [11] was -0.0088% [at 18.6 µM] (inactive). Further, the fluorescence, % of Rose Bengal in experiment [13] was 0.379% [at 18.6 µM] (inactive). The fluorescence, % of fluorescein control in [15] was 0.0122% [at 18.6 µM] (inactive).

Turning to `CC(Cc1ccccc1)NCCn1cnc2c1c(=O)n(C)c(=O)n2C` (stereo unspecified), the Potency result in experiment [1], in experiment [3], in experiment [4], in [17] and in experiment [18] was “inactive” throughout. Further, the compound was called inactive in experiment [2], in experiment [6], in [7], in [8], in experiment [10] and in [11]. The call in experiment [12], in [13], in experiment [14], in experiment [15] and in [16] was inactive.

Regarding `CC(C)(C)c1cc(O)ccc1O`, the Potency entry in experiment [1], in experiment [4], in experiment [5], in [17] and in experiment [18] was “inactive” in each case. In addition, the compound was classed as inactive in experiment [2], in experiment [7], in experiment [8], in [10], in experiment [11] and in experiment [12]. For the same compound, the compound was classed as inactive in experiment [13], in experiment [14], in [15] and in experiment [16]. For the same compound, the Potency entry in experiment [3] is “inactive and 29.8 µM (active)”.

Consider `CCC1(c2ccccc2)CCC(=O)NC1=O` (stereo unspecified), for which the Potency result in experiment [1], in experiment [3], in experiment [4] and in [5] was “inactive” throughout. The outcome in experiment [2], in [6], in experiment [7], in [8], in [10] and in experiment [11] was inactive. Also, the result in [12], in [13], in experiment [14], in experiment [15] and in [16] was inactive.
